Measurements from PubChem BioAssay (NCI).
This is part of a sample that, as a whole, favours compounds with a hit. Of some 83,000 tested, about 20% had one in any assay.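 Step 1: grow cells in 96-well plates. Step 2: add test compound at a single concentration. Step 3: incubate 48 h. Step 4: record percent growth.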 Values without a mark were called inactive. Calls of active or inactive are those of the source.

test system: NCI-H23 lung; assay: NCI-60 one-dose screen, 48 h (100 = growth as untreated, 0 = no growth, -100 = all killed); settings: 10 µM unless noted
Experimental: Growth inhibition of the NCI-H23 human Non-Small Cell Lung tumor cell line is measured as a screen for anti-cancer activity. Cells are grown in 96 well plates and exposed to the test compound for 48 hours. Compounds are tested at a single concentration, which is 10^-5 M for most compounds. The reported endpoint is percent growth (GI% or GIPRCNT), where numbers from 0 - 100% represent growth inhibition, and numbers from -100% - 0 represent cell death. For example, a value of 40 represents 60% growth inhibition. A value of 0 means no net growth occurred over the course of the experiment. A value of -40 indicates 40% of cells at the beginning of the experiment died by the end of the experiment. A value of -100 means all cells are dead at the end of the experiment.
NCI-60 Human Tumor Cell Lines Screen was performed using the standard one-dose NCI protocol, which is described in more detail at https://dtp.cancer.gov/discovery_development/nci-60/default.htm.
Compounds with GIPRCNT values below 10 were considered active. Activity score was based on GIPRCNT using the following formula: […]
Score is 0 for GIPRCNT values of 100 or above, 50 for GIPRCNT values of 0, and 100 for GIPRCNT values of -100.

SMILES	growth
C(=N\Nc1ccc2ccccc2n1)/c1ccccn1	32.4%
CCN(CC)CC(O)c1cc(-c2ccc(Cl)cc2)nc2cc(Cl)ccc12 (stereo not given)	70.8%
CCC(C)(O)Cc1ccc(Cl)cc1 (stereo not given)	109%
CC(C)(C)CC(C)(C)c1ccc(OCCOCCSC(=N)N)cc1	30.8%
Cc1ccc2c(c1)sc(-c1ccc(N(C)C)cc1)[n+]2C	12.2%
O=C(C[P+](c1ccccc1)(c1ccccc1)c1ccccc1)c1ccccc1	91.9%
C1=C(c2ccccc2)c2ccccc2C1	98.5%
O=C1Nc2ccc(Br)cc2C1=O	97.5%
CCc1cnc2ccccc2c1/C=C/c1ccc(N(C)C)cc1	65.2%
Cc1cc(I)nc2ccccc12	95.1%
O=[n+]1c2ccccc2n([O-])c2cc(Cl)ccc21	91.3%
Cc1ccc(/C=C2\CNC/C(=C\c3ccc(C)cc3)C2=O)cc1	2.76% (active)
NNc1ccc(Cl)cc1Cl	82.7%
COc1cc([C@@H]2c3cc4c(cc3[C@H](OC3OC5COC(c6ccccc6)OC5C(O)C3O)[C@H]3COC(=O)[C@H]23)OCO4)cc(OC)c1OC (stereo not given in full)	22.4%
Cc1onc(-c2ccccc2)c1C(=O)N/N=C/c1cc(Cl)cc(Cl)c1O	53.2%
Clc1ccc(Cc2nc3ccccc3s2)cc1	89.3%
COc1cc2c(c(OC)c1OC)-c1ccc(NCc3ccccc3)c(=O)cc1[C@@H](NC(C)=O)CC2	25.9%
N#C/C(=N\Nc1ccc(Cl)cc1)C(=O)C1CC1	42.4%
N#CCc1cccc2ccccc12	109%
S=c1[nH]c2cc(Cl)ccc2s1	105%

SMILES	growth
CC(=O)Nc1ccc(C(=O)CCl)cc1	86.4%
O=C(c1ccc(O)c(Br)c1)c1ccc(O)c(Br)c1	103%
CCCCCCCCCCCC1=NCCCN1CCCC	94.2%
O=C(/C=C/C(Cl)(Cl)Cl)Nc1ccc(Cl)cc1	81.5%
CCOc1ccc(C(C[N+](=O)[O-])Sc2ccccc2N)cc1 (stereo not given)	10.2%
O=[N+]([O-])c1ccc(N2CCN(Cc3ccccc3)CC2)c2c1no[n+]2[O-]	13%
CCCC[n+]1c(/C=C\c2c(OC)cc(OC)cc2OC)ccc2ccccc21	-4.06% (active)
CCC1CCCCN1C(=S)N/N=C(\C)c1ccccn1 (stereo not given)	20.8%
O=C(CCl)N(c1ccccc1)c1ccccc1	98.1%
NC(=S)N/N=C\c1nccc2c(N)cccc12	15.6%
CCCCCCCCCCCC[S+](C)CC(=O)[O-] (stereo not given)	25.9%
CC(=O)C1Cc2ccccc2C1=O (stereo not given)	95.4%
CCc1oc2ccccc2c1C(=O)c1cc(Br)c(O)c(Br)c1	52.9%
c1ccc(C2NCCNC2c2ccccc2)cc1 (stereo not given)	103%
CCCCCCCCCCCCSC(=N)N	87.4%
Clc1ccccc1C(c1ccccc1)(c1ccccc1)n1ccnc1	41.9%
CCOc1ccc2c(c1)/C(=C\C=C\C1CC(C)C3CC(OCC)CCC3N1CC)CC(C)N2CC (stereo not given)	14.5%
CCOC(=O)C1(C)CCCC1N (stereo not given)	102%
COc1ccc2nc3cc([N+](=O)[O-])ccc3c(NNc3ccccc3)c2c1	66.6%
Nc1cccc2cccc([N+](=O)[O-])c12	101%
